# Structures can show the parent of a compound that is named as a salt.
# Tested on: Saccharomyces cerevisiae BY4741 SeMeCo community
# Assay: z-score of subpopulation abundance vs DMSO median, subpopulation auxotrophic for LUM; higher = larger share of this subpopulation than in DMSO controls
# Conditions: 10 µM; 24 h; SM minimal medium; subpopulation (auxotrophy): LUM
# Method: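 Fluorescent four-plasmid SeMeCo (self-establishing metabolically cooperating S. cerevisiae BY4741 community; plasmids pH-mRuby2, pL-mWasabi, pU-eCFP, pM-TagRFP657) was grown 24 h in minimal SM medium with each Selleck FDA-approved drug at 10 µM in 384-well plates. Cells were fixed and imaged by high-content confocal microscopy. For each auxotrophic subpopulation (and the prototroph), a z-score gives the deviation from the DMSO vehicle-control population median.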
row,Compound,z-score of subpopulation abundance
1,C[C@]12CC[C@@H]3c4ccc(OC(=O)c5ccccc5)cc4CC[C@H]3[C@@H]1CC[C@@H]2O [Estradiol Benzoate],0.37
2,C[N+]1(C)CCC(OC(=O)C(O)(c2ccccc2)C2CCCC2)C1 (stereo not given) [Glycopyrrolate],0.56
3,CCCCN1CCCC[C@H]1C(=O)Nc1c(C)cccc1C [Levobupivacaine HCl],-0.33
4,OCc1ccccc1O[C@@H]1O[C@H](CO)[C@@H](O)[C@H](O)[C@H]1O [Salicin],0.42
5,O=C1C(N(CO)C(=O)NCO)N(CO)C(=O)N1CO (stereo not given) [Diazolidinyl urea],-0.16
6,CS(=O)(=O)c1ccc([C@@H](O)[C@@H](CF)NC(=O)C(Cl)Cl)cc1 [Florfenicol],-0.3
7,COC(=O)C1=C(C)NC(C)=C(C(=O)OC2CCCN(Cc3ccccc3)C2)C1c1cccc([N+](=O)[O-])c1 (stereo not given) [Benidipine HCl],0.29
8,CCN(CC)CCNC(=O)c1cc(S(C)(=O)=O)ccc1OC [Tiapride Hydrochloride],0.9
9,CC[C@@]1(O)C(=O)OCc2c1cc1n(c2=O)Cc2cc3cc(O)ccc3nc2-1 [(S)-10-Hydroxycamptothecin],0.42
10,C#C[C@]1(OC(C)=O)CC[C@H]2[C@@H]3CCC4=C[C@@H](OC(C)=O)CC[C@@H]4[C@H]3CC[C@@]21C [Ethynodiol diacetate],-0.12
11,Nc1ccc(S(=O)(=O)Nc2ncccn2)cc1 [Sulfadiazine],0.42
12,Cc1onc(-c2ccccc2Cl)c1C(=O)N[C@@H]1C(=O)N2[C@@H]1SC(C)(C)[C@@H]2C(=O)O [Cloxacillin Sodium],1.65
13,CN(C)[C@@H]1C(=O)C(C(N)=O)=C(O)[C@@]2(O)C(=O)C3=C(O)c4c(O)ccc(Cl)c4[C@@H](O)[C@H]3C[C@@H]12 [Demeclocycline HCl],-0.57
14,O=C(Nc1c(Cl)cncc1Cl)c1ccc(OC(F)F)c(OCC2CC2)c1 [Roflumilast],-0.56
15,OC(c1ccccc1)(c1ccccc1)C12CC[N+](CCOCc3ccccc3)(CC1)CC2 [Umeclidinium bromide],-0.49
16,C[n+]1ccccc1C=NO [Pralidoxime Iodide],0.18
17,CN(C)CC(c1ccc(O)cc1)C1(O)CCCCC1 (stereo not given) [Desvenlafaxine],-0.64
18,CCC(=O)NS(=O)(=O)c1ccc(-c2c(-c3ccccc3)noc2C)cc1 [Parecoxib Sodium],1.18
19,N=C(N)NC(=N)N1CCOCC1 [Moroxydine HCl],0.38
20,CO/N=C(\C(=O)N[C@@H]1C(=O)N2C(C(=O)O)=C(COC(C)=O)CS[C@H]12)c1csc(N)n1 [Cefotaxime sodium],0.05

row,Compound,z-score of subpopulation abundance
1,Cc1cc(-n2c(=O)[nH]c(=O)n(C)c2=O)ccc1Oc1ccc(SC(F)(F)F)cc1 [Toltrazuril],-0.13
2,O=c1n(CCCN2CCN(c3cccc(Cl)c3)CC2)nc2ccccn12 [Trazodone HCl],-0.51
3,Cc1cccc(Nc2ccccc2C(=O)O)c1C [Mefenamic Acid],-0.45
4,O=c1[nH]cnc2c1ncn2[C@@H]1O[C@H](CO)[C@@H](O)[C@H]1O [Isoprinosine],-0.5
5,CN1C2CCCC1CC(NC(=O)c1nn(C)c3ccccc13)C2 (stereo not given) [Granisetron],-0.48
6,OC1(c2ccc(Cl)c(C(F)(F)F)c2)CCN(CCCC(c2ccc(F)cc2)c2ccc(F)cc2)CC1 [Penfluridol],2.56
7,"OCc1ccc(Cl)cc1Cl [2,4-dichlorobenzyl alcohol]",-0.03
8,CCC1(C)CC(=O)NC1=O (stereo not given) [Ethosuximide],1.11
9,COc1ccnc(C[S+]([O-])c2nc3cc(OC(F)F)ccc3[nH]2)c1OC (stereo not given) [Pantoprazole sodium],0
10,NC(=O)Cc1cccc(C(=O)c2ccccc2)c1N [Nepafenac],0.29
11,CCCc1nn(C)c2c(=O)[nH]c(-c3cc(S(=O)(=O)N4CCN(C)CC4)ccc3OCC)nc12 [Sildenafil Citrate],-0.09
12,CCOC(=O)C1=C[C@@H](OC(CC)CC)[C@H](NC(C)=O)[C@@H](N)C1 [Oseltamivir Phosphate],-0.21
13,COCC1=C(C(=O)OC(C)OC(=O)OC(C)C)N2C(=O)[C@@H](NC(=O)/C(=N\OC)c3csc(N)n3)[C@H]2SC1 (stereo not given in full) [Cefpodoxime proxetil],0.36
14,CCCCCCCN(CC)CCCC(O)c1ccc(NS(C)(=O)=O)cc1 (stereo not given) [Ibutilide Fumarate],0.19
15,O=c1c(-c2ccc(O)cc2)coc2c([C@@H]3O[C@H](CO)[C@@H](O)[C@H](O)[C@H]3O)c(O)ccc12 [Puerarin],-1.14
16,COC(=O)C1=C(C#N)NC(C)=C(C(=O)OC(C)C)C1c1cccc([N+](=O)[O-])c1 (stereo not given) [Nilvadipine],-0.7
17,COc1ccc2cc([C@H](C)C(=O)O)ccc2c1 [Naproxen],-0.97
18,CCN1CCN(C(=O)N[C@@H](C(=O)N[C@@H]2C(=O)N3[C@@H]2SC(C)(C)[C@@H]3C(=O)O)c2ccccc2)C(=O)C1=O [Piperacillin Sodium],0.86
19,CN1CCc2cc3c(cc2C(=O)Cc2ccc4c(c2C1)OCO4)OCO3 [Protopine],1.38
20,Cc1onc(-c2c(F)cccc2Cl)c1C(=O)N[C@@H]1C(=O)N2[C@@H]1SC(C)(C)[C@@H]2C(=O)O [Flucloxacillin sodium],-0.02

# From the supplement of paper PMC8975748
